One experiment concerns the target Albumin (Bos taurus) (UniProt P02769). In words: bovine serum albumin binders on microarray, profiling panel, artefact control for SMM control protein annotation, biochemical, small-molecule microarray, Alexa647 label, 635/667 nm fluorescence (AID 1118).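 Note: score merges 667 nm emission intensity and signal-to-noise per printed compound spot.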 The note with it: BSA-A647 binding, fluorescence 635 nm, higher = more signal.
The nature of experiment [1]: small-molecule microarray binders of probe aXIP, primary screen, biochemical, NeuroSMM set, 635/667 nm fluorescence (AID 1119).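 Note: probe is the protein aXip251-270 applied at 1 µg/mL to compound-printed slides; binding of probe to printed compounds measured as 667 nm fluorescence plus signal to noise.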 The following applies: higher = more signal, called active from +8 up or from −8 down.
Experiment [2] is described as follows: small-molecule binders of probe aNOTCH3, primary screen, biochemical, small-molecule microarray, 635/667 nm fluorescence (AID 1120).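 Note: probe is a biotin-tagged antibody raised against NOTCH3 rather than NOTCH3 protein; score merges spot fluorescence near 667 nm with spot signal to noise.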 The note with it: higher = more signal.
Experiment [3] in a line: small-molecule binders of probe aNOTCH2, primary screen, biochemical, small-molecule microarray, 635/667 nm fluorescence (AID 1121).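 Note: score merges feature fluorescence read at 667 nm with its signal to noise.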 The following applies: higher = more signal.
Experiment [4] has as its target Carbonic anhydrase 2 (Homo sapiens) (UniProt P00918). The experiment is described as follows: CAII small-molecule binders, profiling panel, biochemical, small-molecule microarray, Alexa647-labelled CAII (AID 1122). The following applies: CAII-A647 binding fluorescence, higher = more signal.
Experiment [5] can be described thus: COS7 lysate on small-molecule microarray, probe aHis, 635 nm (AID 1123).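 Note: z-score combines 667nm fluorescence intensity with signal-to-noise per printed compound spot.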 The following applies: COS7 cell lysate, fluorescence, higher = more signal.
Experiment [6] can be described thus: compound binding in COS7 lysate, probe aLAP1, primary screen, cell lysate, small-molecule microarray (AID 1124).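 Note: lysate comes from COS7 cells expressing LAP1 and is applied at 0.3 µg/mL; score merges spot fluorescence near 667 nm with signal-to-noise over triplicate slides.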 The following applies: probe aLAP1, fluorescence, higher = more signal.
In the next experiment the test system is Sam68 (KHDRBS1). In words: Sam68 small-molecule binders, primary screen, biochemical, small-molecule microarray, 635 nm fluorescence (AID 1125).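 Note: score merges 667 nm channel intensity with signal to noise over triplicate slides.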 The note with it: small-molecule microarray binding, higher = more signal.
Experiment [7] has as its system Chordin-like protein 2 (CHRDL2). In words: CHRDL2 small-molecule binders, primary screen, biochemical, small-molecule microarray, 635 nm fluorescence (AID 1126).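 Note: printed compound slides probed with Chrdl2 protein at 4 µg/mL for 1 h at 4 C; score merges 667 nm emission intensity with signal to noise over three replicate slides.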 The note with it: small-molecule microarray binding, fluorescence 635 nm; higher = more signal.
Experiment [8] deals with Concanavalin-A (Canavalia ensiformis) (UniProt P02866). The experiment is described as follows: ConA small-molecule binders, primary screen, artefact control for SMM control protein annotation, biochemical, small-molecule microarray, Alexa647 label, 635 nm (AID 1127).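 Note: z combines 667 nm emission intensity with signal-to-noise across three replicate slides.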 The following applies: ConA-A647 binding fluorescence, higher = more signal.

The source made the active and inactive calls.

Sequence of Albumin (Bos taurus) (P02769 whole entry, looked up): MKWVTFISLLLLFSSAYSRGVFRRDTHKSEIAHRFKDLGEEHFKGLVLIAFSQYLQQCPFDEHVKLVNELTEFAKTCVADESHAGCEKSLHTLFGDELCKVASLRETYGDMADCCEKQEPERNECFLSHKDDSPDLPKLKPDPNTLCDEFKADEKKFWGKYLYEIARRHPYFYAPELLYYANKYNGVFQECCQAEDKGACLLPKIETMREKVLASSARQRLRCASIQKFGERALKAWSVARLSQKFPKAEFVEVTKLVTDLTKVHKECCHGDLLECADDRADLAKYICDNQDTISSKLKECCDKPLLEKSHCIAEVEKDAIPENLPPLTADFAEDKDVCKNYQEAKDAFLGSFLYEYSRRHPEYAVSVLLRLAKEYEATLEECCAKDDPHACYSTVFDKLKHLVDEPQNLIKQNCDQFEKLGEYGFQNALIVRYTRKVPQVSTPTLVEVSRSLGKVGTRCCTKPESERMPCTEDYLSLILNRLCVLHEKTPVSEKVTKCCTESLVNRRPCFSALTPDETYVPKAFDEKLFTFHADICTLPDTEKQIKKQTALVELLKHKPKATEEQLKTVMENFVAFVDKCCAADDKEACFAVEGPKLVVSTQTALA
Sequence of Concanavalin-A (Canavalia ensiformis) (P02866 whole entry, looked up): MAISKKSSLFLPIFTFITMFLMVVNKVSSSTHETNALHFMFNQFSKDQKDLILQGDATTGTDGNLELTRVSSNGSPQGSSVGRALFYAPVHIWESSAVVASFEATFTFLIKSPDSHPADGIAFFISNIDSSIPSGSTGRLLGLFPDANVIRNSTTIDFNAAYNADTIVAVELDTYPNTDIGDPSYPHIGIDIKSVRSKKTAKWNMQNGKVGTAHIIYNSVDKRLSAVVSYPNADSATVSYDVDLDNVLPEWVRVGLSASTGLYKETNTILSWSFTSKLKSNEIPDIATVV

`CC(=O)n1cc(C(O)C2C=CC3C(=O)N(C)C(=O)C3N2Nc2ccccc2)c2ccccc21` (stereo not given): the composite z-score with Albumin (Bos taurus) is 0.712; in [2] it was 0.235; in experiment [3], 0.027; in [4], 0.562; in experiment [5], 1.84; in experiment [6], -0.0989. Also, the values for the composite z-score (in the experiment with Sam68 (KHDRBS1); in [7]; in experiment [8]) were 1.11, 1.25 and 0.897, respectively. For the same molecule, the composite Z-score in experiment [1] was -0.803 (inactive).

With `CC(C)c1ccc(NN2C(C(O)C(c3ccccc3)c3ccccc3)C=CC3C(=O)N(c4ccccc4)C(=O)C32)cc1` (stereo not given), the composite z-score in the experiment with Albumin (Bos taurus) worked out at 0.933; in experiment [2] it was 0.424; in experiment [3] it was 0.101; in experiment [4] it was 0.797; in [5] it was 2.74; in experiment [6], 0.902. For the same molecule, the composite z-score in the experiment with Sam68 (KHDRBS1) was 1.32; in experiment [7] it was -0.348; in experiment [8], 1.14. Also, the composite Z-score in experiment [1] was -0.136 (inactive).

Regarding `CC(C)C(CO)N1C(=O)[C@@H]2[C@H]3C(=O)OCC=C[C@H]3OC23C=CCN(C(C)C)C(=O)[C@@H]13` (stereo not given in full), the composite z-score is -0.457 with Albumin (Bos taurus); -0.149 in experiment [2]; -0.14 in experiment [3]; -0.0147 in experiment [4]; -0.312 in [5]; -0.313 in experiment [6]. Further, the composite z-score in the experiment on Sam68 (KHDRBS1) was 0.239; in experiment [7] it was 0.292; in experiment [8] it was -0.529. In addition, the composite Z-score in experiment [1] is 0.12 (inactive).

`COc1cc(CO)cc(I)c1O[C@H]1C=C(C(=O)NCCO)C[C@@H](N(CCN2CCOCC2)C(=O)C2CCOC2)[C@@H]1O` (stereo not given in full): the composite z-score is -1.02 in the experiment with Albumin (Bos taurus); 0.189 in experiment [2]; -0.0729 in [3]; 0.0321 in experiment [4]; -0.204 in experiment [5]; 0.459 in experiment [6]. In addition, the results for the composite z-score (in the experiment with Sam68 (KHDRBS1); in experiment [7]; in [8]) were 0.322, 0.486 and -0.169, respectively. In experiment [1], the composite Z-score is 0.0953 (inactive).

Turning to `CCCCC(O)C1C=CC2C(=O)N(c3ccccc3)C(=O)C2N1Nc1ccccc1F` (stereo not given), the composite z-score in the experiment with Albumin (Bos taurus) was determined as 0.8; in [2], 0.378; in experiment [3], 0.387; in experiment [4] it was 0.747; in experiment [5] it was 2.54; in experiment [6], 0.439. Besides, the composite z-score in the experiment on Sam68 (KHDRBS1) stood at 1.12; in experiment [7] it was 0.0354; in [8], 1.13. Also, in experiment [1], the composite Z-score was 1.54 (inactive).

With `CCCC[C@H]1OB(O)C[C@H]2C1=C(COc1ccccc1)C[C@H]1C(=O)N(C)C(=O)[C@H]12`, the composite z-score is -0.137 with Albumin (Bos taurus); -0.0046 in experiment [2]; -0.0596 in experiment [3]; -0.0293 in [4]; 0.486 in [5]; 0.0594 in [6]. Also, the results for the composite z-score (with Sam68 (KHDRBS1); in experiment [7]; in experiment [8]) were -0.348, 0.497 and -0.271, respectively. Further, in [1], the composite Z-score was -0.252 (inactive).

`COCCOC(=O)N1C(=O)[C@@]2(c3cc(C#CC4=CCCCC4)ccc31)[C@H](c1ccc(O)cc1)N1[C@H](c3ccccc3)[C@H](c3ccccc3)OC(=O)[C@H]1[C@@H]2C(N)=O`: the composite z-score with Albumin (Bos taurus) was -0.353; in experiment [2], 0.092; in [3], -0.253; in experiment [4], 0.331; in [5], 1.16; in [6] it was 0.45. The results for the composite z-score (in the experiment on Sam68 (KHDRBS1); in experiment [7]; in [8]) were 1.01, 0.71 and 1.06, respectively. For the same molecule, in experiment [1], the composite Z-score is 0.544 (inactive).

As for `O=C1NC(=O)C2C1C=CC(C(O)c1cccc3ccccc13)N2Nc1ccccn1` (stereo not given), the composite z-score with Albumin (Bos taurus) was 0.421; in [2], 0.138; in experiment [3], -0.0966; in experiment [4], 0.553; in experiment [5], 0.296; in experiment [6], 0.447. In addition, the composite z-score with Sam68 (KHDRBS1) was found to be 0.0488; in experiment [7], 0.394; in [8], 0.506. Moreover, the composite Z-score in [1] is 0.0886 (inactive).

Regarding `C=CCN1C(=O)[C@@]2(O[C@@H](CCO)[C@H]([Si](C)(C)c3ccc(OC)cc3)[C@H]2C)c2cc(NC(=O)c3ccc(OC)cc3)ccc21`, the composite z-score is 0.317 with Albumin (Bos taurus); -0.0006 in experiment [2]; -0.0836 in experiment [3]; 0.187 in experiment [4]; 0.244 in [5]; 0.0327 in experiment [6]. Moreover, the composite z-score stood at 1.18 in the experiment on Sam68 (KHDRBS1), 0.927 in [7] and 1.03 in experiment [8]. In experiment [1], the composite Z-score is -0.265 (inactive).

On to `CCOC(=O)[C@H]1CC=C2CC1C(=O)N1CCC[C@@H]1[C@@H]2O[Si](C)(C)C(C)(C)C` (stereo not given in full), for which the composite z-score was -0.0458 with Albumin (Bos taurus); -0.213 in [2]; -0.161 in experiment [3]; -0.386 in experiment [4]; 0.168 in experiment [5]; -0.407 in [6]. The composite z-score in the experiment with Sam68 (KHDRBS1) is -0.0813; in [7], -0.287; in [8], -2.28. In [1], the composite Z-score is 0.131 (inactive).

As for `Cc1ccc(S[C@]2(C(=O)NC3CC3)CC(=O)N(C3Cc4ccccc4C3)[C@@H]2c2ccc(CO)cc2)cc1`, the composite z-score was 0.79 with Albumin (Bos taurus); -0.161 in experiment [2]; 0.016 in experiment [3]; 0.628 in experiment [4]; 1.81 in [5]; 0.845 in experiment [6]. Besides, the composite z-score with Sam68 (KHDRBS1) was 0.963; in [7], -0.759; in [8], 0.356. Further, in experiment [1], the composite Z-score was 0.157 (inactive).

Consider `COC(=O)C(CC#Cc1ccc2c(c1)[C@]1(C(=O)N2)[C@H](c2ccc(O)cc2)N2[C@H](c3ccccc3)[C@H](c3ccccc3)OC(=O)[C@H]2[C@@H]1C(=O)Nc1nc2ccccc2s1)C(=O)OC`, for which the composite z-score in the experiment with Albumin (Bos taurus) was 0.847; in [2] it was 0.138; in [3], -0.0454; in [4], 0.556; in [5] it was 2.21; in experiment [6] it was 0.445. Moreover, the composite z-score was determined as 1.31 in the experiment on Sam68 (KHDRBS1), 0.806 in experiment [7] and 1.12 in experiment [8]. The composite Z-score in [1] is -0.516 (inactive).

Consider `COc1cc(OC)c(C(O)C2C=CC3C(=O)NC(=O)C3N2Nc2ccc(Cl)cc2Cl)cc1Br` (stereo not given), for which the composite z-score was 1 with Albumin (Bos taurus); 0.282 in experiment [2]; 0.321 in [3]; 0.615 in experiment [4]; 2.99 in [5]; 0.474 in [6]. Also, the composite z-score with Sam68 (KHDRBS1) was 1.22; in [7] it was -1.09; in experiment [8], 0.468. Also, the composite Z-score in experiment [1] is 2.76 (inactive).

Take `O=C(NCc1ccccc1)[C@@H]1c2ccccc2C(=O)N(CC23CC4CC(CC(C4)C2)C3)[C@H]1c1ccc(CO)cc1`: the composite z-score in the experiment with Albumin (Bos taurus) is 0.438; in experiment [2], -0.274; in experiment [3] it was -0.265; in experiment [4], 0.467; in experiment [5] it was 0.813; in experiment [6], 1.17. The composite z-score with Sam68 (KHDRBS1) turned out to be 1.28; in [7], 0.452; in experiment [8] it was 1.1. In addition, the composite Z-score in [1] is 1.23 (inactive).

For the molecule `CC1CC/C=C\[C@H]2OC34C=CCN(C(C)(C)C)C(=O)[C@H]3N(CCCCCCO)C(=O)[C@@H]4C2C(=O)O1` (stereo not given in full), the composite z-score is -0.805 with Albumin (Bos taurus); -0.295 in [2]; -0.114 in experiment [3]; 0.932 in [4]; 0.178 in experiment [5]; 0.843 in [6]. Further, the composite z-score in the experiment with Sam68 (KHDRBS1) is -0.281; in experiment [7], -1.07; in experiment [8] it was -0.239. For the same molecule, in [1], the composite Z-score was -0.358 (inactive).

As to `O=C1c2ccccc2[C@](Cc2ccccc2I)(C(=O)NC2CC2)[C@H](c2ccc(CO)cc2)N1Cc1ccccc1`, the composite z-score with Albumin (Bos taurus) was -0.213; in [2], -0.0055; in experiment [3] it was -0.0495; in experiment [4], 0.711; in [5], 1.7; in experiment [6] it was 0.478. Besides, the values for the composite z-score (in the experiment with Sam68 (KHDRBS1); in experiment [7]; in experiment [8]) were 0.512, -0.0374 and 0.894, respectively. In addition, the composite Z-score in [1] was 0.476 (inactive).

(Values after PubChem BioAssay.)
